Test results taken from PubChem BioAssay.
Inconclusive results are not listed. Activity calls are given as the source filed them.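 Rule for the calls, unless noted: active = compounds that lower viability of the colon cancer cells in the luminescence readout, with no numeric limit stated; inactive = the rest.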

What was measured:
[1] = stimulators of insulin release from INS-1E, primary screen, cell-based, 5 mM glucose, NPC library (AID 1117329;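 active = compound raises insulin release from rat beta cells at 5 mM glucose, no numeric limit stated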); conditions: rat INS-1E insulin secretion, at 10 µM, stronger effect = higher value
[2] = growth inhibition of GSK3B-pretreated HCT116 cells – cell-based, CellTiter-Glo, 0.2 to 20 µM (AID 1117336;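 active = compounds lowering colon cancer cell viability after pretreatment blocking the GSK3B kinase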); conditions: HCT116 viability after GSK3B inhibitor, at 20 µM, stronger effect = higher value
[3] = inhibition of endothelial tube formation, primary screen, imaging, VEGF stimulated, CD31 staining, tube area, NPC library (AID 1117340;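 active = compound that reduces growth-factor-driven endothelial tube area in a mixed cell culture, no cutoff stated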); conditions: VEGF-stimulated ADSC/ECFC co-culture, at 10 µM, stronger effect = higher value
[4] = glucagon-like peptide 1 release enhancers, primary assay, NCI-H716 cell line, NPC library (AID 1117341;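 active = compound raises GLP1 secretion from the human gut endocrine cells, with no numeric limit stated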); conditions: NCI-H716 cells, at 10 µM, stronger effect = higher value
[5] = HCT116 colon cancer cell growth inhibition, primary screen, CellTiter-Glo luminescence, NPC library (AID 1117342;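 active = compounds that lower survival of HCT116 colon cancer cells in the luminescence readout, no numeric limit stated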); conditions: at 20 µM (top of the series)
[6] = CellTiter-Glo luminescent readout of SW480 viability loss, NPC library primary (AID 1117343); conditions: CellTiter-Glo luminescence; at 20 µM (top of the series)
[7] = decreased DLD-1 cellular survival, CellTiter-Glo luminescent readout, NPC compound collection, primary HTS (AID 1117346;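 active = compounds that lower survival of DLD-1 colon cancer cells in the luminescence readout, no cutoff given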); conditions: DLD-1 viability, CellTiter-Glo luminescence; at 20 µM (top of the series)
[8] = differential killing of epithelial or mesenchymal cells, primary screen, imaging, PC-3E GFP, TEM4-18 mCherry, co-culture (AID 1345086;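 active = compounds killing one labelled cell type while sparing the other, by normalised counts and ratio limits, not self-fluorescent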;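 for all read-outs here: cells exposed to compound for 72 h before imaging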;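 for red/green cell ratio (normalised): normalised mesenchymal count divided by normalised epithelial count so high means epithelial killing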); conditions: imaging cell counts, at 1 µM; for red/green cell ratio (normalised): actives lie on both sides, counts scaled to control wells, 1 = unselective
[9] = growth inhibition of DIPG glioma cells, dose response, cell-based, SU-DIPG-XVII, MIPE5.0, CellTiter-Glo, qHTS (AID 1347060; cut-off not given, nearly all actives have AC50 up to about 26 µM;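 for AC50: cells exposed to compound for 48 hours before viability readout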); conditions: SU-DIPG-XVII viability, CellTiter-Glo ATP luminescence
[10] = growth inhibition of DIPG glioma cells, dose response, cell-based, SU-DIPG-XIII, MIPE4.0, CellTiter-Glo, qHTS (AID 1347061; cut-off not given, nearly all actives have AC50 up to about 37 µM;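 note: cells exposed to compound for 48 hours before readout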); conditions: SU-DIPG-XIII viability, CellTiter-Glo ATP luminescence
[11] = growth inhibition of DIPG glioma cells, dose response, cell-based, JHH-DIPG-1, MIPE4.0, CellTiter-Glo, qHTS (AID 1347062; cut-off not given, nearly all actives have AC50 up to about 27 µM;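 for AC50: cells exposed to compound for two days before readout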); conditions: JHH-DIPG-1 viability, CellTiter-Glo ATP luminescence
[12] = growth inhibition of DIPG glioma cells, dose response, cell-based, SU-DIPG-IV, MIPE4.0, CellTiter-Glo, qHTS (AID 1347063; cut-off not given, nearly all actives have AC50 up to about 30 µM;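 note: compound exposure lasted 48 hours before the viability readout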); conditions: SU-DIPG-IV viability, CellTiter-Glo ATP luminescence
[13] = growth inhibition of DIPG glioma cells, dose response, cell-based, SU-DIPG-XIII, MIPE5.0, CellTiter-Glo, qHTS (AID 1347064; cut-off not given, nearly all actives have AC50 up to about 23 µM;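 for AC50: cells exposed to compound for 48 hours before the viability read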); conditions: SU-DIPG-XIII viability, CellTiter-Glo ATP luminescence
[14] = test system: Aerobactin synthetase IucA (Klebsiella pneumoniae); assay: IucA aerobactin synthetase inhibitors, biochemical, Tocris library, absorbance (AID 1345561; call rule not given here;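 note: 100% = enzyme without compound and 0% = no enzyme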); conditions: purified IucA enzyme assay, absorbance (OD) read-out; stronger effect = lower value;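 tested at 8 µM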
[15] = measured here: epithelial PC-3E GFP cell survival
[16] = measured here: mesenchymal TEM4-18 mCherry cell survival

CN(C)c1ccc2nc3ccc(=[N+](C)C)cc-3sc2c1
0.15: normalised cell number [8, 15]
0.1: normalised cell number [8, 16]
active: viability decrease [2] 98.6% | tube area decrease [3] 103% | GLP1 secretion stimulation [4] 280% | inhibition of viability [5] 97.8% | viability decrease (inhibition) [6] 65.3% | AC50 [9] 5.9 µM | AC50 [10] 4.69 µM | AC50 [11] 2.96 µM | AC50 [12] 5.9 µM | AC50 [13] 2.63 µM
inactive: insulin secretion stimulation [1] -1.1% | viability decrease (inhibition) [7] 44.2% | red/green cell ratio (normalised) [8] 0.68

CC(=O)O[C@H]1C[C@@H]2CC[C@@H]3[C@H](CC[C@@]4(C)[C@H]3C[C@H]([N+]3(C)CCCCC3)[C@@H]4OC(C)=O)[C@@]2(C)C[C@@H]1N1CCCCC1
inactive: insulin secretion stimulation [1] 0.6% | viability decrease [2] -4.1% | tube area decrease [3] 4.6% | GLP1 secretion stimulation [4] 13.2% | inhibition of viability [5] 3.2% | viability decrease (inhibition) [6] -6.9% | viability decrease (inhibition) [7] -7.1% | outcome [9] | outcome [10] | outcome [11] | outcome [12]

CCC(=O)O[C@]1(C(=O)SCF)[C@H](C)C[C@H]2[C@@H]3C[C@H](F)C4=CC(=O)C=C[C@]4(C)[C@@]3(F)[C@@H](O)C[C@@]21C
inactive: insulin secretion stimulation [1] 0.4% | viability decrease [2] -30.2% | tube area decrease [3] -19.4% | GLP1 secretion stimulation [4] 9.8% | inhibition of viability [5] 6.27% | viability decrease (inhibition) [6] 39.6% | viability decrease (inhibition) [7] -7.2% | remaining activity [14] 125% | outcome [9] | outcome [11] | outcome [12]

COc1ncnc(NS(=O)(=O)c2ccc(N)cc2)c1OC
0.5: normalised cell number [8, 15]
0.6: normalised cell number [8, 16]
inactive: insulin secretion stimulation [1] 0.1% | viability decrease [2] -6.5% | tube area decrease [3] -10.7% | GLP1 secretion stimulation [4] 8.3% | inhibition of viability [5] -1.93% | viability decrease (inhibition) [6] -16.8% | viability decrease (inhibition) [7] -22.2% | red/green cell ratio (normalised) [8] 1.18 | outcome [9] | outcome [10] | outcome [11] | outcome [12] | outcome [13]

O=C(O)CN1C(=O)c2cccc3cccc(c23)C1=O
1.28: normalised cell number [8, 16]
1: normalised cell number [8, 15]
inactive: insulin secretion stimulation [1] -1.8% | viability decrease [2] -2.7% | tube area decrease [3] -6.3% | GLP1 secretion stimulation [4] 1.6% | inhibition of viability [5] -17.1% | viability decrease (inhibition) [6] 22.8% | viability decrease (inhibition) [7] 2.05% | red/green cell ratio (normalised) [8] 1.28 | remaining activity [14] 110%

CC1=C(C)C(=O)C(C(CCCCCC(=O)O)c2ccccc2)=C(C)C1=O (configuration not stated)
1.08: normalised cell number [8, 16]
inactive: insulin secretion stimulation [1] -0.1% | viability decrease [2] 20.4% | tube area decrease [3] -6.8% | GLP1 secretion stimulation [4] 4% | inhibition of viability [5] -4.2% | viability decrease (inhibition) [6] -12.9% | viability decrease (inhibition) [7] -13.3% | red/green cell ratio (normalised) [8] 1.03 | outcome [9] | outcome [10] | outcome [11] | outcome [12]
1.04: normalised cell number [8, 15]

CCCCCN(C)CCC(O)(P(=O)(O)O)P(=O)(O)O
0.98: normalised cell number [8, 16]
0.86: normalised cell number [8, 15]
inactive: insulin secretion stimulation [1] 7.6% | viability decrease [2] 1.9% | tube area decrease [3] -11.9% | GLP1 secretion stimulation [4] -0.5% | inhibition of viability [5] 9% | viability decrease (inhibition) [6] 17.5% | viability decrease (inhibition) [7] 15.6% | red/green cell ratio (normalised) [8] 1.14 | outcome [9] | outcome [10] | outcome [11] | outcome [12] | outcome [13]

Cc1nc(-c2ccc(OCC(C)C)c(C#N)c2)sc1C(=O)O
inactive: insulin secretion stimulation [1] 3.8% | viability decrease [2] 25.8% | tube area decrease [3] -47.3% | GLP1 secretion stimulation [4] 4.1% | inhibition of viability [5] 25.4% | viability decrease (inhibition) [7] 28.7% | red/green cell ratio (normalised) [8] 1 | outcome [9] | outcome [10] | outcome [11] | outcome [12] | outcome [13]
1.08: normalised cell number [8, 15] | normalised cell number [8, 16]
active: viability decrease (inhibition) [6] 57.5%

C[C@@H]1CN(c2c(F)c(N)c3c(=O)c(C(=O)O)cn(C4CC4)c3c2F)C[C@H](C)N1
inactive: insulin secretion stimulation [1] 2.1% | viability decrease [2] 13.2% | tube area decrease [3] -14.6% | GLP1 secretion stimulation [4] 0.3% | inhibition of viability [5] 23.4% | viability decrease (inhibition) [6] -0.6% | viability decrease (inhibition) [7] -18.8% | red/green cell ratio (normalised) [8] 0.99 | outcome [9] | outcome [10] | outcome [11] | outcome [12] | outcome [13]
1.11: normalised cell number [8, 16]
1.12: normalised cell number [8, 15]

Oc1cccc2[nH]ccc12
1.31: normalised cell number [8, 15]
1.12: normalised cell number [8, 16]
inactive: insulin secretion stimulation [1] 4.05% | viability decrease [2] 41.8% | tube area decrease [3] -3.7% | GLP1 secretion stimulation [4] -2.4% | inhibition of viability [5] 9.6% | viability decrease (inhibition) [6] 0.4% | viability decrease (inhibition) [7] -8.1% | red/green cell ratio (normalised) [8] 0.85

O=NN(CCCl)C(=O)NC1CCCCC1
inactive: insulin secretion stimulation [1] -0.3% | viability decrease [2] 11.8% | GLP1 secretion stimulation [4] -0.1% | inhibition of viability [5] -0.2% | viability decrease (inhibition) [7] 3.5% | red/green cell ratio (normalised) [8] 1.11 | outcome [9] | outcome [10] | outcome [11] | outcome [13]
1.15: normalised cell number [8, 16]
active: tube area decrease [3] 56.7% | viability decrease (inhibition) [6] 57.8%
1.04: normalised cell number [8, 15]

COc1cc(C(=O)OCCCN2CCCN(CCCOC(=O)c3cc(OC)c(OC)c(OC)c3)CC2)cc(OC)c1OC
0.92: normalised cell number [8, 16]
active: insulin secretion stimulation [1] 79.2% | inhibition of viability [5] 77.6% | viability decrease (inhibition) [6] 92.3%
0.76: normalised cell number [8, 15]
inactive: viability decrease [2] 38.2% | tube area decrease [3] 4.6% | GLP1 secretion stimulation [4] 7.5% | viability decrease (inhibition) [7] 24% | red/green cell ratio (normalised) [8] 1.21 | remaining activity [14] 90.6%
